Measured values: the supplement of paper PMC11732987, “Enantioselective OTUD7B fragment discovery through chemoproteomics screening and high-throughput optimisation” (Communications Chemistry, 2025)

Columns and labels:
Test in all cases: log2 ratio of Biotin-Ahx-Ub-VS probe labelling (fragment/DMSO); higher = less target engagement (more negative = stronger competition), active = hit call of the paper (q ≤ 0.05, log2 ratio ≤ -1)
Conditions in all cases: compound concentration: 200 uM; treatment time: 3 h
USP34 = USP34 (UniProt Q70CQ2)
How it was run: (§1)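 HEK293T lysate (495 µg per sample, in Tris/CHAPS/IGEPAL buffer with protease inhibitors) was exposed in triplicate for 3 h to fragment at 200 µM or to vehicle, then to Biotin-Ahx-Ub-VS at 0.5 µM final for 1 h. Labelled DUBs were enriched on NeutrAvidin, digested with LysC and trypsin, and analysed by diaPASEF LC-MS/MS. Spectronaut label-free quantities were normalised to the global median, and values are average log2 ratios of fragment over vehicle from an unpaired t-test. Only proteins with ≥2 unique peptides were used.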

USP36 = target: T1, USP36 (UniProt Q9P275)
T1 sequence (whole entry): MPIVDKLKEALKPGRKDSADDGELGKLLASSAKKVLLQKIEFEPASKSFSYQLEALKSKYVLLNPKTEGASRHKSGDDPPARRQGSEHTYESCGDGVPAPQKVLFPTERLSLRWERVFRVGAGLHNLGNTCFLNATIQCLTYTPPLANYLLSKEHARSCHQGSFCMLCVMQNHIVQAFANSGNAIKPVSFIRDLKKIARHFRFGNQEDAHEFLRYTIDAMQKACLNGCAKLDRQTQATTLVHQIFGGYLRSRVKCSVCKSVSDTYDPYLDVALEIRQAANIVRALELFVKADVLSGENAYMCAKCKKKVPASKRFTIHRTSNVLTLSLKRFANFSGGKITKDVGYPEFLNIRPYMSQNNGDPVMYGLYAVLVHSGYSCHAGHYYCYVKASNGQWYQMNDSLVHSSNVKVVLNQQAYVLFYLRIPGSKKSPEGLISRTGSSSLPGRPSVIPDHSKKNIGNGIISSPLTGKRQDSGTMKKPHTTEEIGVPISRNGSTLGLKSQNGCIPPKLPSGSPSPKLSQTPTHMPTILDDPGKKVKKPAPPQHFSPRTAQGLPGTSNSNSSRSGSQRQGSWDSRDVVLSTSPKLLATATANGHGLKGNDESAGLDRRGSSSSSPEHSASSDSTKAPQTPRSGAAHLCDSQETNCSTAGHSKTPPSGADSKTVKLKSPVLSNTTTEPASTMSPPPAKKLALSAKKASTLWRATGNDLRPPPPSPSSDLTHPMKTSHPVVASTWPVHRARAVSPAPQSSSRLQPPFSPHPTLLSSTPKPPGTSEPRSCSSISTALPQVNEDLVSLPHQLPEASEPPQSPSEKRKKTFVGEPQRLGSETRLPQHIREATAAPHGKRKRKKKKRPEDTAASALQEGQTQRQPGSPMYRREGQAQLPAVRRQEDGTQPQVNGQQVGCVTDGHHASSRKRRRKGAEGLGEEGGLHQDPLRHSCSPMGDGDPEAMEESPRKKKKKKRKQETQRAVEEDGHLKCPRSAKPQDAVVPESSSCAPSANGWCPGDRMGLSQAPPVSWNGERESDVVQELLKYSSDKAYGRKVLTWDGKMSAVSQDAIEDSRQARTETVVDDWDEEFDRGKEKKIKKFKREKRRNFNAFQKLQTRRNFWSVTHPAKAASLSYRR
How it was run: as §1

USP38 = target: T2, USP38 (UniProt Q8NB14)
T2 sequence (whole entry): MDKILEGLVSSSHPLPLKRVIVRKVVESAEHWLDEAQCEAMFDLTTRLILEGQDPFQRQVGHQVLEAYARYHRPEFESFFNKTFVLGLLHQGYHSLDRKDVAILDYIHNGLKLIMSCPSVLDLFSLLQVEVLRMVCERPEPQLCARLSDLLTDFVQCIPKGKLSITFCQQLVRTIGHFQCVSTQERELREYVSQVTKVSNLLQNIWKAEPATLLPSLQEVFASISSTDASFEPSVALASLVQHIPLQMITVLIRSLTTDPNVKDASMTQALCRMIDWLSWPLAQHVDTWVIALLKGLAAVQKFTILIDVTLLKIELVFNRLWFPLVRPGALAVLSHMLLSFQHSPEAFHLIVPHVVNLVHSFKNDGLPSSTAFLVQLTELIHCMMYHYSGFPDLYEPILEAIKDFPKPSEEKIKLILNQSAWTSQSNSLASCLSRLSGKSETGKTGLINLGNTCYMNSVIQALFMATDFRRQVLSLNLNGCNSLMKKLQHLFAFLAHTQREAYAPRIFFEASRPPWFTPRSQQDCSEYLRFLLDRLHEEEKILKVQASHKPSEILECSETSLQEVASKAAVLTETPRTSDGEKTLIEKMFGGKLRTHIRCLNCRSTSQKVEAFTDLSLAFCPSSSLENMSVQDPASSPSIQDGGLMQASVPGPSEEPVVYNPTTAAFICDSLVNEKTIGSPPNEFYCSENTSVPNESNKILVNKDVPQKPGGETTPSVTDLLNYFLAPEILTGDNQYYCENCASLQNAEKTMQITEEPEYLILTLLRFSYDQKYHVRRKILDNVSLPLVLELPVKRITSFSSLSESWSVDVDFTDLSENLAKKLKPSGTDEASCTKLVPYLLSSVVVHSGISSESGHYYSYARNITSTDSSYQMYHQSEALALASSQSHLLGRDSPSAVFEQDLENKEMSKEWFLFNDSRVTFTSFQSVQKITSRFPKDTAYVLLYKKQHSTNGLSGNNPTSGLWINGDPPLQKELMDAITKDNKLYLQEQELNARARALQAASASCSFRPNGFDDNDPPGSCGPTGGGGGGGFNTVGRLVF
How it was run: as §1

USP39 = target: T3, USP39 (UniProt Q53GS9)
T3 sequence (whole entry): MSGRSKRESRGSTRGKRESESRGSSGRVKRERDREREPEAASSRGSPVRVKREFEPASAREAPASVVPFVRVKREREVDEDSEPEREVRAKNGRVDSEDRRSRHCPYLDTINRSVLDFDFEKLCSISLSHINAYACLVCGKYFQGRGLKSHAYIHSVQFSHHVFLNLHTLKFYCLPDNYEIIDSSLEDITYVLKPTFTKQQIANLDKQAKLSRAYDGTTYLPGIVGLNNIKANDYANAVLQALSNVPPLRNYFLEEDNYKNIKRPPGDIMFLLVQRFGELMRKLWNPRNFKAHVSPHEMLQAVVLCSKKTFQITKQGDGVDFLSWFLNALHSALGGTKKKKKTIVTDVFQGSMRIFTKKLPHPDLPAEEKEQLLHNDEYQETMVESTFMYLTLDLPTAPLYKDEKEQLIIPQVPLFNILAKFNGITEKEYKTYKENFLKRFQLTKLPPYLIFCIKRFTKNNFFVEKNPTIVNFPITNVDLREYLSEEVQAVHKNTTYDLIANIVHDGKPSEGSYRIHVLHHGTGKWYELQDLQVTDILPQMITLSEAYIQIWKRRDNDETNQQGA
How it was run: as §1

USP4 = target: T4, USP4 (UniProt Q13107)
T4 sequence (whole entry): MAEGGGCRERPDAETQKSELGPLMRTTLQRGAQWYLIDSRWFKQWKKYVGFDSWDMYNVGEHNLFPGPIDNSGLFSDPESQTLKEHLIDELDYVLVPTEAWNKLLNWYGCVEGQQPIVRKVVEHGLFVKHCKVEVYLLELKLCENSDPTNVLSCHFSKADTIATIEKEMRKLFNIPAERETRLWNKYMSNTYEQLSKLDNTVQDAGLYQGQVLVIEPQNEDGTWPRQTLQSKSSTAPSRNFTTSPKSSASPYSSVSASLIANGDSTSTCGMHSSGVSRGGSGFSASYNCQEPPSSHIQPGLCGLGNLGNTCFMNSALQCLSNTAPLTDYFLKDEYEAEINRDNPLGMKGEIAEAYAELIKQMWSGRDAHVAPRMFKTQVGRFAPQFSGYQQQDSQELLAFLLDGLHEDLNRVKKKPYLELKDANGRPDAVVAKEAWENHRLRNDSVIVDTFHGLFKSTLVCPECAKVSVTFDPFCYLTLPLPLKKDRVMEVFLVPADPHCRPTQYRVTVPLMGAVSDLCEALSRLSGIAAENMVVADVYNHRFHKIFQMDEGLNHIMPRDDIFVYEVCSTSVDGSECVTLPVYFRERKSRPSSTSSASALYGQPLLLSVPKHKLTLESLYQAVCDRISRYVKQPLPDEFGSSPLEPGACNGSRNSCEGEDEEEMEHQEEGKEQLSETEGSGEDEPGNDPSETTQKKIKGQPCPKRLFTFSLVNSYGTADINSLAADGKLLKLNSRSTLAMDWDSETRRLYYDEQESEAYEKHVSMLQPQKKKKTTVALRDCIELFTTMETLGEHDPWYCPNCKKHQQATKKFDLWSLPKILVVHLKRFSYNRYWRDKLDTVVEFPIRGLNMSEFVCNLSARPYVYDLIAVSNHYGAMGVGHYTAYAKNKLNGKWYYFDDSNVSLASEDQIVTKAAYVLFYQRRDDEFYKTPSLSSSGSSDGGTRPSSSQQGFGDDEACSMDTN
How it was run: as §1

Measured: log2 ratio of Biotin-Ahx-Ub-VS probe labelling

Sequence of USP34 (Q70CQ2 whole entry, the tested form may be a part): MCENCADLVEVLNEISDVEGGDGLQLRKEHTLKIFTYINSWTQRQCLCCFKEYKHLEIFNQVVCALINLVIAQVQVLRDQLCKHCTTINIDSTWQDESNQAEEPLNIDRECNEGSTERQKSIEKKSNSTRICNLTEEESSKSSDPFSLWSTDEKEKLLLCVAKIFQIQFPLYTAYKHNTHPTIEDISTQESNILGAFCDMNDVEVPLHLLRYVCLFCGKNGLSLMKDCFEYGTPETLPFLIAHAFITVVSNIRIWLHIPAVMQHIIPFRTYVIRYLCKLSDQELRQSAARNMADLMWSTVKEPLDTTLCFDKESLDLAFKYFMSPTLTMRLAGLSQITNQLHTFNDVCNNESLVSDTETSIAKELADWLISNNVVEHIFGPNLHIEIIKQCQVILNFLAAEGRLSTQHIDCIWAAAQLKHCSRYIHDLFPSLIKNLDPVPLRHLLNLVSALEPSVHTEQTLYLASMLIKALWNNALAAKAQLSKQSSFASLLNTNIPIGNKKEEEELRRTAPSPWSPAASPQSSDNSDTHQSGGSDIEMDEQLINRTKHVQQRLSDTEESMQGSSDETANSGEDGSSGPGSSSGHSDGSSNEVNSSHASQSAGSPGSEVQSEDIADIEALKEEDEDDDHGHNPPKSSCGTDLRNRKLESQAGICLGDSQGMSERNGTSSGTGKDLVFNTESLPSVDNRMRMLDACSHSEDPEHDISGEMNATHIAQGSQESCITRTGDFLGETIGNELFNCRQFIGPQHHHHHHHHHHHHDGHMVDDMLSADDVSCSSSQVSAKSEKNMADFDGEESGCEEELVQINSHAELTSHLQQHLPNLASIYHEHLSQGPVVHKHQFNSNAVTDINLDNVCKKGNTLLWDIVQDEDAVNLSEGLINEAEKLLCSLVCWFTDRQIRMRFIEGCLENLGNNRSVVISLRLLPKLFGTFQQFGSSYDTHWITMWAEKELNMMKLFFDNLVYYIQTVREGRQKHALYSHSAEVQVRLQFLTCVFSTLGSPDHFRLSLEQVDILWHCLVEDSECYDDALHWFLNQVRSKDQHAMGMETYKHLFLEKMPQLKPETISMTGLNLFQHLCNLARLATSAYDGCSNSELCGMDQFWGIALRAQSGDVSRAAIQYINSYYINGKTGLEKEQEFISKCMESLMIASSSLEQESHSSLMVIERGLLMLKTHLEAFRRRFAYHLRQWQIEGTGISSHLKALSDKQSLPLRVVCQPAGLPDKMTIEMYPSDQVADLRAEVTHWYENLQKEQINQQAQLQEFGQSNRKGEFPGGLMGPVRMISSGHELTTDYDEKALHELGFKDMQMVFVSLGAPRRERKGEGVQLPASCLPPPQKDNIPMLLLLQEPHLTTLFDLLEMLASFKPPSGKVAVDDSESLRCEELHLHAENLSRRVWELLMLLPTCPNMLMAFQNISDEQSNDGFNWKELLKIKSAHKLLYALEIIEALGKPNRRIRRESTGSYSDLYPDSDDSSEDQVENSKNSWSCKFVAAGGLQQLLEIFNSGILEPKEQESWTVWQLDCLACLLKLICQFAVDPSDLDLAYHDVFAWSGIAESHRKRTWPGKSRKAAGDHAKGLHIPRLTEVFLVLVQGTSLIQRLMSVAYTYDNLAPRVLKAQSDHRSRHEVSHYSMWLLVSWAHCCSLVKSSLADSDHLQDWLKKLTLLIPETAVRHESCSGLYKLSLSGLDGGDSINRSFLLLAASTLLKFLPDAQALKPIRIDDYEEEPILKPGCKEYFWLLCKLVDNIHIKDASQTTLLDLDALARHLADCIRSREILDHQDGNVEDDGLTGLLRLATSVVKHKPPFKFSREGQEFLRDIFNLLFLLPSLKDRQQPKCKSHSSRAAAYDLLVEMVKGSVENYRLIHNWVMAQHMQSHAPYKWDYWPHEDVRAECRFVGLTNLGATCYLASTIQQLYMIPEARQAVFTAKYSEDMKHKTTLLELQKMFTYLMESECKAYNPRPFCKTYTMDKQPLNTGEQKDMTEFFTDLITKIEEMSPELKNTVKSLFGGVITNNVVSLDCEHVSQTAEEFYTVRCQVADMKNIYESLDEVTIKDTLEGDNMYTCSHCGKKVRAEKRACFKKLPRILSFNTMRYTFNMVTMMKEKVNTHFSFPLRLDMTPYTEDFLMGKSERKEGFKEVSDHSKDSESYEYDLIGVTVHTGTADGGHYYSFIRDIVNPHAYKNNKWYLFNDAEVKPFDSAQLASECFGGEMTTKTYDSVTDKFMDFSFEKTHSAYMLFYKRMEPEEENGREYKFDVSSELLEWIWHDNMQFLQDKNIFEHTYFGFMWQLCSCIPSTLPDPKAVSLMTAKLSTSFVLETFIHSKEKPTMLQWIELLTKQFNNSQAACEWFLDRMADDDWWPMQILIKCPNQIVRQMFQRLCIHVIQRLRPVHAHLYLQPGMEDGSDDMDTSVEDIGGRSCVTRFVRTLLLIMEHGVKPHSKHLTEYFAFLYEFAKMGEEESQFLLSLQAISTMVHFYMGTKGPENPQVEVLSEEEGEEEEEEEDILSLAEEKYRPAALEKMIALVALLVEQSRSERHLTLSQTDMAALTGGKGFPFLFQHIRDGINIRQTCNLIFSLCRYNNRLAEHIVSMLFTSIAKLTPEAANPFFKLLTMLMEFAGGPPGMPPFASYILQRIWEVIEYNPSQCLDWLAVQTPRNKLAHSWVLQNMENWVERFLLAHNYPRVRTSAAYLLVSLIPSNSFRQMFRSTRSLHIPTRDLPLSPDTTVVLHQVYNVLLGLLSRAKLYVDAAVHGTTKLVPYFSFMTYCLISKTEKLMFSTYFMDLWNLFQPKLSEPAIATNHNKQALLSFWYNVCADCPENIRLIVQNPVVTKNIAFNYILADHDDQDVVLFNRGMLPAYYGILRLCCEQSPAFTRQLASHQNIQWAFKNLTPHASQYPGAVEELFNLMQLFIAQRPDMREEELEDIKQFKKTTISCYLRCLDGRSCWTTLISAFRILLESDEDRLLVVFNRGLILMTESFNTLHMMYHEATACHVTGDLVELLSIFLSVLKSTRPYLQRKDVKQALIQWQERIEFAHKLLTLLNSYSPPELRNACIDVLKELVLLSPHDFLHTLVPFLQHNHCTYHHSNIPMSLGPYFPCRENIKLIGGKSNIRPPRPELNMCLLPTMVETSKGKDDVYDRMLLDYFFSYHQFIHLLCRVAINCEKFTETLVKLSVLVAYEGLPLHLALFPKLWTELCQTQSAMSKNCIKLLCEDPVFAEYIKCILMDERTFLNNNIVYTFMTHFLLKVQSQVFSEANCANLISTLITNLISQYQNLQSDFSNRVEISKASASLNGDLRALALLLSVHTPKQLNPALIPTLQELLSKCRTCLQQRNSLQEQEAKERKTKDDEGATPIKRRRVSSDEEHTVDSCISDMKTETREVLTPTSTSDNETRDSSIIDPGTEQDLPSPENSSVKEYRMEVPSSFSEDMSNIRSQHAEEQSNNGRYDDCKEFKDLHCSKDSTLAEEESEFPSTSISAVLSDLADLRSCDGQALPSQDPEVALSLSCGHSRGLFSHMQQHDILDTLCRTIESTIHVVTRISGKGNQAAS

O=C(CCl)NCc1ccc(N2CCOCC2)c(F)c1
inactive: USP34 -0.0627 | USP36 -0.165 | USP38 0.104 | USP39 0.0411 | USP4 0.263
